# According to the supplement of paper PMC10981050:
# Values joined by “and” are separate entries in the source; they are usually repeats but may differ in a detail not shown here. Equal values may be shown once. Where a name gives a salt, the structure may show the parent alone.
# How the values were obtained:
# Assay in all cases: cell viability relative to vehicle control; higher = less cytotoxic
# Conditions in all cases: 10 µM
# [1] = tested on: K562
# Procedure, shortened: (§1)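 Screening covered the Selleck bioactive, kinase and epigenetic probe libraries, less identity-inconsistent compounds, on CRISPR-edited mutant clones and isogenic wild-type clones of four leukaemia lines. Cells, at 2000 per well in 50 µL medium, received a single 10 µM acoustically dispensed dose. After 48 h the supernatant was removed and CellTiter-Glo luminescence was read. Viability was analysed in Genedata Screener as percent of the on-plate vehicle control.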
# [2] = tested on: MARIMO
# Procedure, shortened: as §1
# [3] = tested on: MOLM14
# Procedure, shortened: as §1
# [4] = tested on: OCI-AML2
# Procedure, shortened: as §1
Structure (SMILES),cell viability ([1]; SRSF2 genotype: SRSF2 P95H/wt),cell viability ([1]; SRSF2 genotype: SRSF2 wt/wt) [%],cell viability ([2]; SRSF2 genotype: SRSF2 P95H/wt) [%],cell viability ([2]; SRSF2 genotype: SRSF2 wt/wt) [%],cell viability ([3]; SRSF2 genotype: SRSF2 P95H/wt) [%],cell viability ([3]; SRSF2 genotype: SRSF2 wt/wt) [%],cell viability ([4]; SRSF2 genotype: P95H/wt) [%],cell viability ([4]; SRSF2 genotype: wt/wt) [%]
O=c1[nH]c(=S)[nH]c2nc(-c3ccccc3)c(-c3ccccc3)nc12,97.9% and 90.8%,92,103,105,92.8,97.4,98.9,98.3
O=C1c2ccccc2C(=O)C1c1ccccc1 [Phenindione (Rectadione)],103% and 98.4%,105,105,104,107,106,101,113
O=C(Nc1cccc2cccnc12)c1ccc(N2C(=O)C3C4C=CC(C4)C3C2=O)cc1 (stereo not drawn) [IWR-1-endo],95.8% and 94%,101,100,103,111,118,97.9,98.8
Cc1c(C)c2c(c(C)c1O)CCC(C)(CCCC(C)CCCC(C)CCCC(C)C)O2 (centres undefined) [Vitamin E],96.5% and 100%,108,106,104,105,104,106,100
"CC(C)(C)OC(=O)N[C@@H]1CCCC[C@H]1N [(1R,2R)-trans-N-Boc-1,2-cyclohexanediamine]",104% and 108%,98.6,101,104,101,105,114,104
CC(=O)OCc1ccccc1 [Benzyl acetate],103% and 94.2%,100,96.5,105,97,107,98.3,98.4
Cc1cccc(-c2[nH]c(CNc3ccccc3F)nc2-c2ccc3ncnn3c2)n1,94.6% and 103%,99.9,102,109,95.2,98,111,114
"CC1(C)CCC(CN2CCN(c3ccc(C(=O)NS(=O)(=O)c4ccc(NCC5CCOCC5)c([N+](=O)[O-])c4)c(Oc4cnc5[nH]ccc5c4)c3)CC2)=C(c2ccc(Cl)cc2)C1 [Venetoclax (ABT-199, GDC-0199)]",79% and 81.2%,76,0.58,6.31,1.63,7.23,1.25,10.2
CCN(CC)Cc1cc(Nc2ccnc3cc(Cl)ccc23)ccc1O [Amodiaquine hydrochloride],80.3% and 76.8%,74,61,67.4,40.2,31.1,39,33.4
NC(=O)c1cnc(NCCc2ccc(O)c(Cl)c2)nc1NCc1ccccc1,34.2% and 38.5%,33.3,8.49,5.28,5.95,1.62,8.8,13.2
C=C1/C(=C\C=C2/CCC[C@]3(C)[C@@H]([C@H](C)CCCC(C)(C)O)CC[C@@H]23)C[C@@H](O)C[C@@H]1O [Calcitriol (Rocaltrol)],81.2% and 89.8%,88.2,66.9,66.5,65.4,62.6,64.9,76.3
CC(=O)OC/C=C(/C)CCC=C(C)C [Neryl acetate],98.4% and 101%,100,96.8,102,112,99.6,100,103
CCCCOCc1ccc(O)c(OC)c1 [Vanillyl Butyl Ether],98.9% and 92.9%,101,97.6,106,98.8,101,93.1,109
CCNC(=O)[C@@H]1CCCN1C(=O)[C@H](CCCN=C(N)N)NC(=O)[C@H](CC(C)C)NC(=O)[C@@H](CC(C)C)NC(=O)[C@H](Cc1ccc(O)cc1)NC(=O)[C@H](CO)NC(=O)[C@H](Cc1c[nH]c2ccccc12)NC(=O)[C@H](Cc1cnc[nH]1)NC(=O)[C@@H]1CCC(=O)N1 [S3718 Leuprolide Acetate.cdx],104% and 107%,102,110,112,103,105,102,108
CCN1CCN(Cc2ccc(Nc3ncc(F)c(-c4cc(F)c5nc(C)n(C(C)C)c5c4)n3)nc2)CC1,1.86% and 0.59%,0.69,0.46,0.64,0.3,0.31,0.29,0.39
CC(C)NC[C@@H](C(=O)N1CCN(c2ncnc3c2[C@H](C)C[C@H]3O)CC1)c1ccc(Cl)cc1 [Ipatasertib (GDC-0068)],90.8% and 87.6%,86.3,80.8,80,51.1,56.6,72.1,81.2
CC(C(=O)O)c1ccc2c(c1)Cc1cccnc1O2 (centres undefined) [Pranoprofen],105% and 106%,110,110,107,102,105,112,106
N[C@@H]1CCCCN(c2c(F)cc3c(=O)c(C(=O)O)cn(C4CC4)c3c2Cl)C1 [Besifloxacin HCl (Besivance)],97.5% and 91.4%,99.9,99.3,96.6,97.6,98.3,121,95.6
O=C(NO)c1ccc(CC(=O)N(CCO)c2ccccc2)cc1,87.2% and 92.2%,86.2,78.9,90.4,71.9,73.6,77.2,81.6

Structure (SMILES),cell viability ([1]; SRSF2 genotype: SRSF2 P95H/wt),cell viability ([1]; SRSF2 genotype: SRSF2 wt/wt) [%],cell viability ([2]; SRSF2 genotype: SRSF2 P95H/wt) [%],cell viability ([2]; SRSF2 genotype: SRSF2 wt/wt) [%],cell viability ([3]; SRSF2 genotype: SRSF2 P95H/wt) [%],cell viability ([3]; SRSF2 genotype: SRSF2 wt/wt) [%],cell viability ([4]; SRSF2 genotype: P95H/wt) [%],cell viability ([4]; SRSF2 genotype: wt/wt) [%]
CC1CCC2(C(=O)O)CCC3(C)C(=CCC4C5(C)CCC(OC6OCC(O)C(O)C6O)C(C)(C)C5CCC43C)C2C1(C)O (centres undefined) [Ziyuglycoside II],100% and 99.1%,101,97.4,99,103,99,99.6,95.6
CN(C)CCCNC(=O)c1ccc(-c2cc(O)c3ncccc3c2)cc1,55% and 32.1%,47.3,52.3,53,40.7,24.9,33,33.2
CCN(CCO)CCCOc1ccc2c(Nc3cc(CC(=O)Nc4cccc(F)c4)[nH]n3)ncnc2c1 [Barasertib (AZD1152-HQPA)],70.7% and 93.2%,81,73.2,68.2,13.9,7.61,29.1,36.6
O=C(OC[C@H]1O[C@@H](OC(=O)c2cc(O)c(O)c(OC(=O)c3cc(O)c(O)c(O)c3)c2)[C@H](OC(=O)c2cc(O)c(O)c(OC(=O)c3cc(O)c(O)c(O)c3)c2)[C@@H](OC(=O)c2cc(O)c(O)c(OC(=O)c3cc(O)c(O)c(O)c3)c2)[C@@H]1OC(=O)c1cc(O)c(O)c(OC(=O)c2cc(O)c(O)c(O)c2)c1)c1cc(O)c(O)c(OC(=O)c2cc(O)c(O)c(O)c2)c1 [Tannic acid],96.5% and 87.2%,98.5,98.7,99.3,89.6,92.2,106,94.8
O=C1Nc2ccc(I)cc2C1=Cc1cc(Br)c(O)c(Br)c1,96.6% and 89.4%,90.1,89.9,109,84.7,93.8,86.7,90.7
Cn1ncc(Cl)c1-c1cc(C(=O)N[C@H](CN)Cc2cccc(F)c2)sc1Cl,49.3% and 45.9%,51,67.5,63.7,34.9,37.3,33.6,48.6
O=c1c(-n2ccnn2)c[nH]n1-c1cc(N2CCOCC2)ncn1 [Molidustat(BAY 85-3934)],96.1% and 100%,90.2,81.8,98.1,87.9,93.6,85.2,87.9
O=C(NC1CCN(CCCCC2(C(=O)NCC(F)(F)F)c3ccccc3-c3ccccc32)CC1)c1ccccc1-c1ccc(C(F)(F)F)cc1 [Lomitapide],0.51% and 0.47%,0.4,0.42,0.43,0.37,0.37,0.35,0.46
CCOC(=O)Nc1ccc(NCc2ccc(F)cc2)nc1N [Flupirtine maleate],101% and 104%,104,91.5,105,101,103,100,110
C=CCc1cccc(/C=N/NC(=O)CN2CCN(Cc3ccccc3)CC2)c1O,70.5% and 67%,65.4,25.7,31.6,12.3,8.85,19.2,19.7
O=C(/C=C/c1ccc(O)c(O)c1)O[C@@H]1C[C@](O)(C(=O)O)C[C@@H](O)[C@H]1O [Chlorogenic acid],102% and 109%,99.4,99.4,108,104,102,99,102
Nc1nccc(Oc2ccc3c(C(=O)Nc4cccc(C(F)(F)F)c4)cccc3c2)n1,86.8% and 94.3%,87.9,109,125,93.6,102,94.8,106
CC(C)[C@H](NC(=O)[C@H](CC(=O)O)NC(=O)[C@H](CCCCN)NC(=O)[C@@H](N)CCCN=C(N)N)C(=O)N[C@@H](Cc1ccc(O)cc1)C(=O)O [Thymopentin],92.2% and 89.2%,87,86.4,94.6,95.8,91.6,77.9,89.5
COc1nc(OCc2cccc(-c3ccccc3)c2C)ccc1CNCCNC(C)=O [BMS202 (PD-1/PD-L1 inhibitor 2)],10.8% and 26.5%,32.6,60.9,59,41.6,31.9,53.5,51.3
COC(=O)[C@@]1(C)CC[C@]2(C(=O)O)CC[C@]3(C)C(=CC[C@@H]4[C@@]5(C)C[C@H](O)[C@H](O[C@@H]6OC[C@@H](O[C@@H]7O[C@H](CO)[C@@H](O)[C@H](O)[C@H]7O)[C@H](O)[C@H]6O)[C@@](C)(CO)[C@@H]5CC[C@]43C)[C@@H]2C1 [Esculentoside A],110% and 105%,105,104,108,108,107,96.8,105
CC(=O)O[C@]1(C(C)=O)CC[C@H]2[C@@H]3C=C(Cl)C4=CC(=O)[C@@H]5C[C@@H]5[C@]4(C)[C@H]3CC[C@@]21C [Cyproterone acetate],87.2% and 85.8%,84.7,66.1,71.6,86.2,93.3,75,77.4
Cc1ccc(NC(=O)c2ccc(CN3CCN(C)CC3)cc2)cc1Nc1nccc(-c2cccnc2)n1 [Imatinib (STI571)],12.8% and 26.4%,16.5,101,103,85,95,82.6,72.3
CC(C)(C)c1nc(-c2cccc(NS(=O)(=O)c3c(F)cccc3F)c2F)c(-c2ccnc(N)n2)s1,90.3% and 101%,84.3,78.5,75.8,73.6,68.2,93.2,83.9
CCOC(=O)N1CCC(CN(Cc2ccc(Cl)cc2)Cc2ccc([N+](=O)[O-])s2)C1 (centres undefined) [Stenabolic (SR9009)],56% and 70.8%,63.4,33.5,25.5,45.6,41.9,39.1,41.4
